Screens: PubChem, National Center for Advancing Translational Sciences (NCATS)
Rows were chosen to be rich in hits. Some 18% of all compounds tested hit in one or more screens of this group.
Gal4-VP16 FLuc: counter-screen for ROR gamma inhibitors: Gal4-VP16 reporter; Drosophila S2 Gal4-VP16 UAS-luciferase, luminescence, 20 h; Potency, µM (titrated, usually from 53.6 µM), for the others: at the top dose activity, negative = inhibition, actives largely listed as inhibitors; hit rate 3.5% among 310,000;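 further: Gal4-VP16 expression switched on by copper sulfate through the metallothionein promoter; potency means the concentration at half of the fitted maximal effect; nearly all actives have a fitted effect of over 50% in size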
TDP1 cell CPT: DT40-hTDP1 cell growth loss with CPT; hit rate 12% among 420,000; chicken DT40 Tdp1-/-;hTDP1 cells + 20 nM CPT, ATP luminescence, 48 h; Potency, µM (titrated, usually from 46.2 µM), inactives show top-dose activity change, negative = growth inhibition, actives largely listed as inhibitors; further: potency means the concentration at half of the fitted maximal effect; nearly all actives have a fitted effect of over 55% in size
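Chicken DT40 Tdp1-/- cells stably complemented with human TDP1 were seeded at 400 cells/well in medium containing 20 nM camptothecin, exposed to pin-transferred compounds, and grown at 37 °C for at least 48 hr. Viability was read as ATP luminescence.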
LDHA inh: inhibitors of human lactate dehydrogenase A; P00338; hit rate 0.15% among 480,000; purified LDHA, NADH/diaphorase-resazurin fluorescence; active compounds read low; AID 1347041; activity change, % (values are at about 110 or 230 µM); in the data active means activity change below about -30%; inconclusive means mostly about -25% to -30%;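 further: plate controls were DMSO wells for no effect and wells without enzyme for full effect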
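Human LDH5 at 2 nM final in Tris HCl pH 7.4 with 0.06 mM NADH and 0.2 mM pyruvate, reacted 5 minutes at room temperature. Remaining NADH coupled via diaphorase/resazurin; resorufin fluorescence read at 0 and 20 minutes, normalized to enzyme-free and DMSO wells.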
RORgamma inh: ROR gamma (mouse) transcription inhibition | Potency, µM (top dose mostly 53.6 µM), inactives show at the highest dose activity change, negative = inhibition, actives largely listed as inhibitors | P51450 | Drosophila S2 Gal4-RORgamma UAS-luciferase reporter, 20 h | hit rate 5.4% among 310,000; further: potency means the concentration at half of the fitted maximal effect; nearly all actives have a fitted effect of over 60% in size
Target sequence (P51450 whole entry, looked up, the tested form may be a part): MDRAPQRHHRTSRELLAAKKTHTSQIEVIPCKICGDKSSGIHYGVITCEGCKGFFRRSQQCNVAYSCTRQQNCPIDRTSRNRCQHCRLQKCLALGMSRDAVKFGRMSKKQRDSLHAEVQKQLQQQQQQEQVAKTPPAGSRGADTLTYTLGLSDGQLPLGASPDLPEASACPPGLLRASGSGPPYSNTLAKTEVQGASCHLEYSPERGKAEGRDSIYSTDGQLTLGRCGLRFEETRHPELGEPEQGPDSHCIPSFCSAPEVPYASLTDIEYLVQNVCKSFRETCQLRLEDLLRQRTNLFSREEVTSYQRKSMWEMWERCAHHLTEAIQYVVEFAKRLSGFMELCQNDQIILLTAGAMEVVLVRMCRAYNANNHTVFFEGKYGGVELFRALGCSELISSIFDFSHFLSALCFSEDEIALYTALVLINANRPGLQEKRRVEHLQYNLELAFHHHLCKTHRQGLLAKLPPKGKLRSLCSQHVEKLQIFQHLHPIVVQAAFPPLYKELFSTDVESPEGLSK
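ROR gamma transcriptional activity was tracked as Gal4-UAS luciferase output in stably transfected Drosophila Schneider cells, with compound added 1 hr before 700 uM copper sulfate induction and a 20 hr ambient-temperature incubation.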
DT40 TDP1 no CPT: qHTS for Inhibitors of human tyrosyl-DNA phosphodiesterase 1 (TDP1): qHTS in cells in absence of CPT; DT40 Tdp1-/- hTDP1 cells, no CPT, ATP luminescence, 48 h; Potency, µM (top dose mostly 46.2 µM), inactives show top-dose activity change, negative = growth inhibition, hits mostly inhibitors; hit rate 15% among 420,000; further: potency means the concentration at half of the fitted maximal effect; nearly all actives have a fitted effect of over 55% in size
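Compound effects on proliferation are scored in DT40 Tdp1-/-;hTDP1 cells in the absence of CPT. ATP levels (CellTiter-Glo luminescence) are recorded after a ≥48 hr, 37 °C incubation.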
IL-1B inflam inh: inhibitors of inflammasome signaling (IL-1 beta secretion); THP-1 LPS/ATP IL-1B secretion, AlphaLISA, 16 h; active compounds read low; activity change, % at 57.5 µM; hit rate 4.7% among 360,000; AID 743279; in the data active means activity change below about -50%; inconclusive means mostly about -30% to -49%
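Secreted IL-1B measured by AlphaLISA bead assay after 16 h compound exposure of THP-1 cells; compounds (final up to 57.5 uM) added 1 h before LPS (250 ng/mL) and ATP (1.25 mM) stimulation; lower signal means less secretion.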
The depositor's hits bear a star; [ ] = dose if it differs, or a comment. Unless noted, the call rests on the fitted dose curve; in most records, active means well fitted curve in the direction sought with a large enough effect; inconclusive means small, poorly fitted or top-dose-only effect, or another doubt; inactive means no such curve, though single readings can be large; an effect the other way counts as inactive or inconclusive. Unless noted, on the % scale 0 is the no-effect control and ±100 the full control effect.

What do the screens show for `Cc1ccc(CC(=O)Nc2ccc([N+](=O)[O-])cc2C)cc1`?
Gal4-VP16 FLuc: -8.5%; TDP1 cell CPT: -14.8%; LDHA inh: -7.2; RORgamma inh: -4.2%; DT40 TDP1 no CPT: -4.1%; IL-1B inflam inh: -56.7*

How did CC(C)=NNC(=O)c1ccccc1 do in these assays?
LDHA inh: -6.4

How did Cc1onc(-c2ccccc2)c1C(=O)NCCN1Cc2ccccc2OC(c2ccsc2)C1 (stereo unspecified) do in these assays?
TDP1 cell CPT: -1.2%[9.04 µM]; DT40 TDP1 no CPT: 14.6µM*

How did CCCC(=O)N1CCN(c2ccc(NC(=O)c3ccc([N+](=O)[O-])o3)cc2Cl)CC1 do in these assays?
Gal4-VP16 FLuc: inconclusive; TDP1 cell CPT: 0.92µM*; LDHA inh: 4.6; RORgamma inh: 20µM*; DT40 TDP1 no CPT: 5.8µM*; IL-1B inflam inh: -110.5*

Results for COc1ccc(-c2ccnc3nc(N4CCCCC4)[nH]c(=O)c23)cc1 ?
LDHA inh: 3.7

Results for COc1cccc(-c2nc3cc4c(cc3cc2CN(C(=O)c2cc(C)nn2C)C2CC2)CCC4)c1OC ?
TDP1 cell CPT: 4.11µM*; DT40 TDP1 no CPT: 16.4µM*

How did CCOc1ccc(N2C(=O)CS(=O)(=O)C23C(=O)N(Cc2cccc(C)c2)c2ccccc23)cc1 (stereo unspecified) do in these assays?
LDHA inh: 3.1

Results for Cc1ccc(Nc2nc(-c3cc4cc(Br)ccc4oc3=O)cs2)cc1 ?
LDHA inh: 1.5

What do the screens show for `CC(C)c1ccc(CS(=O)(=O)Cc2ccc(C#N)cc2)cc1`?
LDHA inh: 7.7

How did COc1ccc(NC(=S)NCC(c2cccnc2)N2CCOCC2)cc1 (stereo unspecified) do in these assays?
Gal4-VP16 FLuc: 9.4%; TDP1 cell CPT: 20.9%; LDHA inh: -0.9; RORgamma inh: -1.0%; DT40 TDP1 no CPT: 6.3%; IL-1B inflam inh: 3.9

How did Cc1ccc(C)c(OCC(=O)N(Cc2nnc(-c3ccccc3Cl)o2)C2CC2)c1 do in these assays?
TDP1 cell CPT: inconclusive; LDHA inh: 0.5; DT40 TDP1 no CPT: inconclusive; IL-1B inflam inh: -5.1

How did Cc1cccc2cc3c(N)c(C(=O)N4CCOCC4)sc3nc12 do in these assays?
Gal4-VP16 FLuc: -3.4%; TDP1 cell CPT: 2.06µM*; LDHA inh: -6.6; RORgamma inh: -33.4%; DT40 TDP1 no CPT: 1.64µM*; IL-1B inflam inh: -55.3*

How did O=C(NCc1csc(-c2cccs2)n1)Nc1ccc(C(F)(F)F)cc1 do in these assays?
Gal4-VP16 FLuc: -5.6%; TDP1 cell CPT: 5.5%; LDHA inh: -2.3; RORgamma inh: -10.8%; DT40 TDP1 no CPT: inconclusive

What do the screens show for `Cn1c(=O)c2c(nc(NCc3ccc4c(c3)OCO4)n2Cc2cccc(Br)c2)n(C)c1=O`?
LDHA inh: -16.8

What do the screens show for `CCOCCCNC(=O)c1ccc(-n2c(-c3ccccc3)cc3c2CCCCC3)cc1`?
TDP1 cell CPT: -17.5%; LDHA inh: 1.7; DT40 TDP1 no CPT: inconclusive

Results for COc1cccc(C(=O)NCCc2csc(-c3ccc(Cl)cc3)n2)c1 ?
TDP1 cell CPT: 16.4µM*; LDHA inh: 0.4; DT40 TDP1 no CPT: inconclusive

Results for O=C(c1ccccc1)C(CN1CCCCC1)c1ccccc1 (stereo unspecified) ?
TDP1 cell CPT: 1.84µM*; LDHA inh: -2.6; DT40 TDP1 no CPT: 2.06µM*; IL-1B inflam inh: -102.0*

How did CC(=O)c1ccc(NC(=O)C2CCN(c3nnc(C)c4c(C)n(-c5ccccc5)nc34)CC2)cc1 do in these assays?
TDP1 cell CPT: 14.6µM*; LDHA inh: -6.1; DT40 TDP1 no CPT: 20.6µM*

Results for COCCCNC(=O)c1cccc2c(-c3cccc(C(N)=O)c3)coc12 ?
TDP1 cell CPT: inconclusive; LDHA inh: -5.0; DT40 TDP1 no CPT: 13µM*; IL-1B inflam inh: 20.0

Results for C#CCN(C[C@@H]1[C@@H](OC(=O)NCC2CCCCC2)[C@@H](OC(=O)NCC2CCCCC2)Cn2c(=O)n(CCCCCC)c(=O)n21)S(=O)(=O)c1ccc(C)cc1 ?
TDP1 cell CPT: inconclusive; LDHA inh: -3.5; DT40 TDP1 no CPT: 6.51µM*; IL-1B inflam inh: -11.9

What do the screens show for `CN(Cc1ccccn1)Cc1nc(Cc2ccccc2Cl)no1`?
Gal4-VP16 FLuc: 6.7%; TDP1 cell CPT: 3.5%; LDHA inh: -6.2; RORgamma inh: -17.2%; DT40 TDP1 no CPT: 14.4%; IL-1B inflam inh: 0.0

How did Cc1cccc(N(Cc2ccccc2)C(=O)CSC(C)C(=O)Nc2cc(C)on2)c1 (stereo unspecified) do in these assays?
TDP1 cell CPT: inconclusive; LDHA inh: -6.3; DT40 TDP1 no CPT: 18.4µM*; IL-1B inflam inh: 6.0

Results for O=C(CCN1C(=O)S/C(=C\c2ccccc2)C1=O)N1CCCCC1 ?
Gal4-VP16 FLuc: 9.2%; TDP1 cell CPT: inconclusive; LDHA inh: -5.2; RORgamma inh: 26.2%; DT40 TDP1 no CPT: inconclusive; IL-1B inflam inh: -3.6

What do the screens show for `CN(C(=S)Nc1ccc(Oc2ccccc2)cc1)C1CCCCC1`?
Gal4-VP16 FLuc: inconclusive; TDP1 cell CPT: inconclusive; LDHA inh: -11.7; RORgamma inh: -42.4%[10 µM]; DT40 TDP1 no CPT: 25.9µM*; IL-1B inflam inh: -100.5*

What do the screens show for `CCN1C(=NCCCOC(C)C)N[C@@H](CCc2ccccc2)[C@H](C(=O)NCCCOC(C)C)[C@H]1C`?
Gal4-VP16 FLuc: -6.5%; TDP1 cell CPT: 1.84µM*; LDHA inh: 0.2; RORgamma inh: inconclusive; DT40 TDP1 no CPT: 1.64µM*; IL-1B inflam inh: -58.2*

How did COCCCn1cnc2oc3nc4ccccc4nc3c2c1=O do in these assays?
Gal4-VP16 FLuc: 1.26µM*; TDP1 cell CPT: 2.0%; LDHA inh: -0.2; RORgamma inh: inconclusive; DT40 TDP1 no CPT: 0.0%; IL-1B inflam inh: -3.6

Results for CC1CCN(C(=O)c2ccc(Br)c(S(=O)(=O)N3CCOCC3)c2)CC1 ?
Gal4-VP16 FLuc: -7.3%; TDP1 cell CPT: -4.3%; LDHA inh: -3.8; RORgamma inh: 1.1%; DT40 TDP1 no CPT: inconclusive; IL-1B inflam inh: 2.2

What do the screens show for `Cc1cc(C)cc(NC(=O)CSc2nc3nccnc3c(=O)n2CCc2ccccc2)c1`?
LDHA inh: 1.9
